Records with an inconclusive call do not appear. Values without a mark were called inactive. Calls of active or inactive are those of the source. Unless noted, calls follow the shape of the dose curve; as a rule, active = well fitted curve in the direction sought with a large enough effect; inconclusive = small, poorly fitted or top-dose-only effect, or another doubt; inactive = no such curve, though single readings can be large; an effect the other way counts as inactive or inconclusive.

A short description of test [1]: HEK-293 Cancer Cell Toxicity qHTS against the NCATS CANVASS Library (AID 1347355). The essentials: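 Luminescent ATP read-out (CellTiter-Glo, 15min at room temperature) measures survival after cells face an 11-point compound series for 72 hours at 37 degrees C/5% CO2.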
On the technique in general: In qHTS, concentration-response curves come from the screen itself.

The test system of test [2] is NAD(P)H diaphorase (Clostridium kluyveri). Nature of the test: Diaphorse counterscreen qHTS: Assay Interference Panel against the NCATS CANVASS Library (AID 1347362). The essentials: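 Clostridium kluyveri diaphorase in PBS with 0.01% Tween-20 was preincubated 15 min at room temperature in the dark with compounds (11-point series). Resorufin fluorescence (ex 525/20, em 598/25) was read 5 min after adding resazurin/NADH.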
On the technique in general: Counterscreens check selectivity or assay interference.

Test [3] in a line: KB-8-5-11 Cancer Cell Toxicity qHTS against the NCATS CANVASS Library (AID 1347364). The essentials:
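Plate 500 KB-8-5-11 cells per well in DMEM + 10% FBS, add compounds by pin transfer, incubate 72 hr at 37C. Add CellTiter-Glo, wait 10 minutes at room temperature, read luminescence.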

Test [4] in a line: KB-3-1 Cancer Cell Toxicity qHTS against the NCATS CANVASS Library (AID 1347366). The essentials: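 Luminescence from CellTiter-Glo (10 min, room temperature) measured KB-3-1 viability after 72 hr compound exposure at 37C. Cells were seeded at 500/well and tested in an 11-point series.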
The nature of test [5]: qHTS for Hypoxia signaling pathway (HIF-1) antagonists against the NCATS CANVASS Library (AID 1347374). The essentials: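 HRE-bla ME-180 cells in medium with 0.5% dialyzed FBS received compounds (11-point series) plus CoCl2 (60 uM addition stock) for 17 hrs at 37C. Beta-lactamase activity read with CCF4 (405 nm ex, 460/530 nm em); CellTiter-Glo viability measured in same wells.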

Test [6] is described as follows: qHTS for Inflammasome Signaling Inhibitors: IL-1-beta AlphaLISA screen against the NCATS CANVASS Library (AID 1347379). The essentials: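 THP-1 cells pretreated 1 hr with compound (up to 57.5 uM final), then stimulated with LPS (250 ng/mL final) and ATP (1.25 mM final). Secreted IL-1B measured by AlphaLISA after 16 hr; glyburide as positive control.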
Test [7] is described as follows: qHTS for inhibitors of Wild type Zika virus screened against the NCATS CANVASS Library (AID 1347396). The essentials:
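Vero 766 (African green monkey) cells, 1000 per well, attached overnight, then compounds were added in an 11-point series before wild-type Zika virus infection. After 72 h at 37C, cell viability was read as CellTiter Glo luminescence.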

A short description of test [8]: Viability qHTS for inhibitors of the SERCaMP assay screened against the NCATS CANVASS Library (AID 1347400). The essentials: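 SH-SY5Y SERCaMP MJH297 cells, 1000/well; 4 h settle, 37C/5% CO2; pin-transferred cpds; 48 h; CellTiter-Glo lum. Pos ctrl bortezomib 0.0001 - 4.6 uM.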
Test [9] can be described thus: qHTS assay for small molecule disruptors of mitochondrial membrane potential screened against the NCATS CANVASS Library (AID 1347389). The essentials: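 HepG2, 2,000 cells/well, attached overnight; compound 1 hr, 37C, 5% CO2; Mito-MPS dye 30 min, 37C; fluorescence 535 nm (monomer) and 590 nm (aggregate); decreased 590/535 ratio = depolarization.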
Test [10] is described as follows: qHTS for inhibitors of Rabies Virus screened against the NCATS CANVASS Library (AID 1347402; calls by dose curve).
In test [11] the target is Glutathione peroxidase 1 (Homo sapiens) (UniProt P07203). Nature of the test: Primary qHTS Assay for Inhibitors of Recombinant Selenoprotein Glutathione Peroxidase 1 (GPX1) (AID 1845191). The essentials:
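Recombinant GPX1 (10 nM final) was preincubated with compound for 30 min at room temperature, then reacted with 1 mM GSH, 0.5 mM CHP, 0.5 mM NADPH and 100 nM glutathione reductase; NADPH fluorescence (340/450 nm) was read at 0 and 15 min.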

Sequence of Glutathione peroxidase 1 (Homo sapiens) (P07203 whole entry, looked up): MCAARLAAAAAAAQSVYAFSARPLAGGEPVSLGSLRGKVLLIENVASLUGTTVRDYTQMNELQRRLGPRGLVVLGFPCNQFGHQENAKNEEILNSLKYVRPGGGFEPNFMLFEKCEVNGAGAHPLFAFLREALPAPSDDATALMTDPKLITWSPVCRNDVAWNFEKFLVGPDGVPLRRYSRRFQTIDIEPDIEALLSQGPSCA

As to `CC[C@H]1CN2CCc3c([nH]c4cccc(OC)c34)[C@@H]2C[C@@H]1/C(=C\OC)C(=O)OC`, in [1], the Potency is 23.5 µM (active). For the same molecule, the Potency entry in test [2], in test [3], in test [4], in test [5], in test [6] and in [7] was “inactive” in each case. Further, in [8], the Potency entry was “inactive”.
Regarding `CC[C@]12C=CCN3CC[C@]4(C(=C(C(=O)OC)C1)Nc1ccccc14)[C@@H]32`, the Potency result in test [2], in test [3], in test [4], in test [5], in test [9] and in test [7] was “inactive” throughout. For the same molecule, in test [10], the result was inactive.
On to `C/C=C1/CN2CC[C@]34C(=C(C(=O)OC)[C@H]1C[C@H]23)Nc1ccccc14`, for which the Potency result in test [1], in test [2], in [4], in test [5], in test [9] and in test [7] was “inactive” throughout. For the same molecule, in test [10], the call was inactive.
Regarding `CC12C[C@]3(O)O[C@@H](O1)[C@]1(COC(=O)c4ccccc4)[C@@H]3CC21OC1OC(CO)C(O)C(O)C1O` (stereo partly specified), the molecule was called inactive in [10].
Turning to `COc1ccc([C@@H]2c3cc4c(cc3C[C@H](C)C2C)OCO4)cc1OC` (stereo partly specified), the call in [10] was inactive.
On to `CC[C@H](O)CCCCC[C@@H]1NC(=O)[C@H]2CCCCN2C(=O)[C@H]([C@H](C)CC)NC(=O)[C@H](Cc2cn(OC)c3ccccc23)NC1=O`, for which the molecule was called inactive in test [10].
As to `CC(N[C@H]1C[C@@H]1c1ccccc1)c1ccc2c(c1)OCCO2` (stereo partly specified), the Potency result in test [11] is “inactive”.
The same measure, in the same setting: as for `CC(=O)O[C@@]12CO[C@@H]1C[C@H](O)[C@@]1(C)C(=O)[C@H](O)C3=C(C)[C@@H](O)C[C@@](O)([C@@H](OC(=O)c4ccccc4)[C@H]21)C3(C)C`, the entry is “inactive”; as for `O=C(CBr)N1CC([N+](=O)[O-])([N+](=O)[O-])C1`, “inactive”; as for `COC[C@H]1OC(=O)c2coc3c2[C@@]1(C)C1=C(C3=O)[C@@H]2CC[C@H](O)[C@@]2(C)C[C@H]1OC(C)=O`, “inactive”.
Same read-out and setting: to `COc1cc(C)[nH]c(=O)c1CNC(=O)c1c(C)n([C@H](C)C2CCN(CC(F)(F)F)CC2)c2ccccc12` belongs “inactive”; to `CC(C)(NC(=O)O[C@@H]1CN2CCC1CC2)c1csc(-c2ccc(F)cc2)n1`, “inactive”.
Take `COC(=O)[C@@]12OC[C@]34[C@H]([C@@H](O)[C@@H]1O)[C@@]1(C)CC(=O)C(O)=C(C)[C@@H]1C[C@H]3OC(=O)[C@H](OC(=O)/C=C(\C)C(C)C)[C@@H]24`: the Potency result in test [11] is “inactive”.
Turning to `COC12C(COC(N)=O)C3=C(C(=O)C(C)=C(N)C3=O)N1CC1C2N1C` (stereo unspecified), the Potency entry in test [11] was “inactive”.
Regarding `O=Cc1ccc2n1C[C@]1(OC2)O[C@H](CO)[C@@H](O)[C@@H]1O`, the result in [10] was inactive.
As to `C[C@@H]1CC[C@@]2(OC1)O[C@H]1C[C@H]3[C@@H]4CC=C5C[C@@H](O[C@@H]6O[C@H](CO)[C@@H](O[C@@H]7O[C@@H](C)[C@H](O)[C@@H](O)[C@H]7O)[C@H](O)[C@H]6O[C@@H]6O[C@@H](C)[C@H](O)[C@@H](O)[C@H]6O)CC[C@]5(C)[C@H]4CC[C@]3(C)[C@H]1[C@@H]2C`, in [11], the Potency entry is “inactive”.
Still for that read-out and setting: to `CC(C)[C@]12O[C@H]1[C@@H]1O[C@@]13[C@@]1(C)CCC4=C(COC4=O)[C@@H]1C[C@@H]1O[C@@]13C2=O` belongs “inactive”; to `CN1C(=O)[C@@H](NC(=O)[C@H](CCC(F)(F)F)[C@H](CCC(F)(F)F)C(N)=O)N=C(c2ccccc2)c2ccccc21`, “inactive”.
Take `Oc1ccc(/C=C2/c3cc(O)cc(O)c3C(c3ccc(O)cc3)[C@H]2c2cc(O)cc(O)c2)cc1` (stereo partly specified): the molecule was called inactive in test [10].
As to `CC1(C)CC[C@]2(NC(=O)C(C)(F)F)CC[C@]3(C)[C@H](C(=O)C=C4[C@@]5(C)C=C(C#N)C(=O)C(C)(C)[C@@H]5CC[C@]43C)[C@@H]2C1`, the Potency result in test [11] is “inactive”.
Same read-out and setting: to `CC(C)(O)/C=C\C(=O)[C@](C)(O)[C@H]1[C@H](O)C[C@]2(C)[C@@H]3CC=C4[C@@H](C=C(O)C(=O)C4(C)C)[C@]3(C)C(=O)C[C@@]12C` belongs “inactive”; to `COC(=O)[C@]12CCC(C)(C)C[C@H]1[C@H]1C(=O)C=C3[C@@]4(C)C=C(C#N)C(=O)C(C)(C)[C@@H]4CC[C@@]3(C)[C@]1(C)CC2`, “inactive”; to `C[C@@]12OC(=O)[C@]1([C@@H](O)[C@@H]1C=CCCC1)NC(=O)[C@@H]2CCCl`, “inactive”.
Same read-out and setting: as for `C[C@@H](C1CC[C@@]2(O)C3=CC(=O)[C@@H]4C[C@@H](O)[C@@H](O)C[C@]4(C)[C@H]3CC[C@]12C)[C@H](O)CCC(C)(C)O` (stereo partly specified), the entry is “inactive”.
For `N#CC(O[C@@H]1O[C@H](CO[C@@H]2O[C@H](CO)[C@@H](O)[C@H](O)[C@H]2O)[C@@H](O)[C@H](O)[C@H]1O)c1ccccc1` (stereo partly specified), in test [11], the Potency result is “inactive”.
For the molecule `CN1CC[C@@]2([C@@]34CCN(C)[C@@H]3Nc3ccccc34)c3ccccc3N[C@@H]12`, in test [10], the call was inactive.
As to `Cn1c(/C=C/CO)c(CO)c2c1C(=O)C=C(N1CC1)C2=O`, the Potency result in test [11] was “inactive”.
Still for that read-out and setting: to `Cc1[nH]ncc1-c1cc2nc([C@@H]3CC4CCN3CC4)[nH]c(=O)c2s1` belongs “inactive”; to `C/C=C(\C)C(=O)N[C@@H](c1ccccc1)[C@@H](O)C(=O)O[C@H]1C[C@@]2(O)[C@@H](OC(=O)c3ccccc3)[C@@H]3[C@]4(OC(C)=O)CO[C@@H]4C[C@H](O)[C@@]3(C)C(=O)[C@H](OC(C)=O)C(=C1C)C2(C)C`, “inactive”.
As for `O=C(O)CNC(=O)C1C(=O)N(C2CCCCC2)C(=O)N(C2CCCCC2)C1=O`, the Potency entry in [11] was “inactive”.
`COc1cc2cc(c1Cl)N(C)C(=O)C[C@H](OC(=O)C(C)C)[C@]1(C)O[C@@H]1[C@H](C)[C@@H]1C[C@@](O)(NC(=O)O1)[C@H](OC)/C=C/C=C(\C)C2`: in test [11], the Potency result was “inactive”.
On the same count and under the same terms, as for `Cn1c(COP(=O)(NCCBr)NCCBr)cnc1[N+](=O)[O-]`, the entry is “inactive”; as for `CO/C1=C/C(C)=C\[C@@H](C)[C@@H](O)[C@@H](C)C/C(C)=C\C=C/[C@H](OC)[C@@H]([C@@H](C)[C@@H](O)[C@H](C)[C@@]2(O)C[C@@H](O)[C@H](C)[C@@H](C(C)C)O2)OC1=O`, “inactive”.
On the same count and under the same terms, as for `CO[C@H]1CCC(O[C@H]2C[C@H]([C@]3(C)CC[C@]4(C[C@H](O)[C@@H](C)[C@@H]([C@@H](C)/C=C(\C)C(=O)[C@H](C)C[C@H](C)C(=O)O)O4)O3)O[C@]3(O[C@@H]([C@H]4O[C@@](O)(CO)[C@H](C)C[C@@H]4C)C[C@@H]3C)[C@@H]2C)O[C@@H]1C` (stereo partly specified), the entry is “inactive”; as for `CCCCCCC(C)(C)c1cc(O)c2c(c1)OC(C)(C)C1CC=C(CO)C[C@H]21` (stereo partly specified), “inactive”; as for `C[C@]12COC(=O)C[C@@H]1CC[C@@H]1[C@@H]2CC[C@@]2(C)[C@H]1CC[C@]2(C)O`, “inactive”.
Take `O=C1CC(c2ccc(O)cc2)Oc2cc(O)cc(O)c21` (stereo unspecified): the result in test [10] was inactive.
